Results published in PubChem BioAssay (EPA / NIEHS).
Several values for one entry are separate records, joined by “and”; a condition that tells them apart may be missing. Identical values can stand only once. Results filed as inconclusive are left out. The source holds several records for some structures; these can differ, active in one and inactive in another. Activity calls are given as the source filed them. The calls were made as follows, unless noted: active = hit-call score of the fitted dose curve at least 0.9, where 1 is the maximum; inactive = score below 0.9.

Columns and labels:
[1] = ATG_TCF_b_cat_CIS: Attagene CIS-FACTORIAL HepG2 Assay for human T-Cell-Factor with beta-catenin (TCF/b-cat) (AID 2282965); conditions: HepG2 TCF/beta-catenin cis-reporter transcription, actives raise or lower the signal
Method in brief: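 In this cis-format system, transfected HepG2 cells report endogenous transcription factor activity. Readout after 24 h exposure is reporter transcript abundance from RT-PCR and capillary electrophoresis, analysed for gain or loss of signal versus DMSO.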

[2] = ATG_TAL_CIS: Attagene CIS-FACTORIAL HepG2 Assay for human TAL Basal Promoter (AID 2282966); conditions: HepG2 Attagene cis-factorial TAL promoter reporter; actives raise or lower the signal;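 also: background control endpoint measuring basal TAL promoter reporter mRNA not a specific factor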
Method in brief: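 Basal-promoter background-control endpoint from a multiplexed HepG2 reporter panel. Cells were exposed 24 h, then reporter mRNA was read by RT-PCR/CE fluorescence and fitted in both directions relative to DMSO.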

[3] = ATG_TGFb_CIS: Attagene CIS-FACTORIAL HepG2 Assay for human Transforming Growth Factor (TGF) (AID 2282967); conditions: HepG2 Attagene CIS TGFb reporter, mRNA transcription; actives raise or lower the signal
Method in brief: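 HepG2 cells transiently transfected with cis-promoter-driven multiplexed reporter units; 24 h compound exposure. Reporter mRNA measured by RT-PCR, 6-FAM labeling, HpaI digestion and capillary electrophoresis; bidirectional fit versus DMSO baseline.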

[4] = ATG_VDRE_CIS: Attagene CIS-FACTORIAL HepG2 Assay for human Vitamin D Receptor Element (VDRE) (AID 2282968); conditions: HepG2 VDRE cis-reporter transcription, actives raise or lower the signal
Method in brief: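 Transfected HepG2 reporter cells, chemical treatment 24 h. RNA isolated, cDNA amplified with reporter-specific primers, products analysed by capillary electrophoresis. Endpoint fitted in both directions versus DMSO.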

[5] = molecular target: Nuclear receptor subfamily 1 group I member 3 (Homo sapiens) (UniProt Q14994); experiment: ATG_CAR_TRANS: Attagene TRANS-FACTORIAL HepG2 Assay for human Constitutive Androstane Receptor (CAR) (AID 2282969; active = hit-call score of the fitted dose curve at least 0.9, where 1 is the maximum;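 also: activators raise reporter mRNA above DMSO so AC50 marks induction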); conditions: HepG2 Attagene TRANS-FACTORIAL CAR reporter
Method in brief: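 Steps: transient transfection of HepG2 with multiple GAL4-UAS reporter units; 24 h compound incubation; RNA isolation, RT-PCR, 6-FAM primer extension, HpaI digest; capillary electrophoresis. Gain-of-signal relative to DMSO negative control.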

[6] = molecular target: Estrogen receptor (Homo sapiens) (UniProt P03372); experiment: ATG_ERa_TRANS: Attagene TRANS-FACTORIAL HepG2 Assay for human Estrogen Receptor alpha (ERa) (AID 2282970; active = hit-call score of the fitted dose curve at least 0.9, where 1 is the maximum); conditions: HepG2 Attagene TRANS ERa GAL4 reporter, mRNA
Method in brief: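 Gal4-fusion ERa transactivation, measured as reporter transcript level in transiently transfected HepG2 cells. Exposure 24 h; RT-PCR plus capillary electrophoresis with fluorescence detection.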

[7] = molecular target: X-box-binding protein 1 (Homo sapiens) (UniProt P17861); experiment: ATG_Xbp1_CIS: Attagene CIS-FACTORIAL HepG2 Assay for human X-box Binding Protein 1 (XBP1) (AID 2282972); conditions: HepG2 XBP1 cis-element reporter, Attagene multiplex; actives raise or lower the signal
Method in brief: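 Human hepatoma HepG2, cis-element reporter system, 24 h treatment; mRNA quantified by RT-PCR/CE fluorescence; fit relative to DMSO.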

[8] = ATG_M_19_TRANS: Attagene TRANS-FACTORIAL HepG2 Assay for M19 Transcription Factor (Internal Marker) (AID 2282974; active = hit-call score of the fitted dose curve at least 0.9, where 1 is the maximum); conditions: HepG2 Attagene TRANS-FACTORIAL M19 internal marker reporter
Method in brief: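 Cells: human HepG2, transiently transfected with multiplexed reporter transcription units. Exposure: 24 h. Detection: RT-PCR of reporter mRNA with capillary electrophoresis. Analysis: gain-of-signal vs DMSO.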

[9] = molecular target: Steroid hormone receptor ERR1 (Homo sapiens) (UniProt P11474); experiment: ATG_ERRa_TRANS: Attagene TRANS-FACTORIAL HepG2 Assay for human Estrogen-Related Receptor alpha (ERRa) (AID 2282971; active = hit-call score of the fitted dose curve at least 0.9, where 1 is the maximum); conditions: HepG2 Attagene TRANS reporter, ERRa transactivation
Method in brief: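 HepG2 cells transiently transfected with GAL4-UAS reporter units and chimeric NR-Gal4 constructs; after 24 hour compound incubation, reporter mRNA quantified by RT-PCR, fluorescent labelling and capillary electrophoresis, gain of signal versus DMSO.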

[10] = molecular target: Androgen receptor (Homo sapiens) (UniProt P10275); experiment: ATG_AR_TRANS: Attagene TRANS-FACTORIAL HepG2 Assay for human Androgen Receptor (AR) (AID 2282973; active = hit-call score of the fitted dose curve at least 0.9, where 1 is the maximum); conditions: HepG2 Attagene TRANS-FACTORIAL AR reporter transcription
Method in brief: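 HepG2 cells transiently transfected with AR-Gal4 chimera and GAL4-UAS reporter units; chemical exposure 24 h. Reporter mRNA quantified by RT-PCR with fluorescent labelling and capillary electrophoresis; gain-of-signal fitted against DMSO.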

Measured: AC50

Chain of Steroid hormone receptor ERR1 (Homo sapiens) (P11474 whole entry, looked up, the tested form may be a part): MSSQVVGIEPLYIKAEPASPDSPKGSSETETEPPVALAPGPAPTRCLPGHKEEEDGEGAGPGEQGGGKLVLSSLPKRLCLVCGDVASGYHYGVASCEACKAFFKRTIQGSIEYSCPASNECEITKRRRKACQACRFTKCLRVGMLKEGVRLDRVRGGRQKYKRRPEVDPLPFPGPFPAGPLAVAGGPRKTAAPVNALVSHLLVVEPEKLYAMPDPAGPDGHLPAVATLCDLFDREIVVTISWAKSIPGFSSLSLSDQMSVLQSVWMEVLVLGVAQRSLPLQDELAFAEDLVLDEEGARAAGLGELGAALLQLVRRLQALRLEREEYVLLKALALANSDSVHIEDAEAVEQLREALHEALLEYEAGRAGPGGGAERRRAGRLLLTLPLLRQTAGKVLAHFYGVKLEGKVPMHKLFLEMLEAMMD
Chain of Estrogen receptor (Homo sapiens) (P03372 whole entry, looked up, the tested form may be a part): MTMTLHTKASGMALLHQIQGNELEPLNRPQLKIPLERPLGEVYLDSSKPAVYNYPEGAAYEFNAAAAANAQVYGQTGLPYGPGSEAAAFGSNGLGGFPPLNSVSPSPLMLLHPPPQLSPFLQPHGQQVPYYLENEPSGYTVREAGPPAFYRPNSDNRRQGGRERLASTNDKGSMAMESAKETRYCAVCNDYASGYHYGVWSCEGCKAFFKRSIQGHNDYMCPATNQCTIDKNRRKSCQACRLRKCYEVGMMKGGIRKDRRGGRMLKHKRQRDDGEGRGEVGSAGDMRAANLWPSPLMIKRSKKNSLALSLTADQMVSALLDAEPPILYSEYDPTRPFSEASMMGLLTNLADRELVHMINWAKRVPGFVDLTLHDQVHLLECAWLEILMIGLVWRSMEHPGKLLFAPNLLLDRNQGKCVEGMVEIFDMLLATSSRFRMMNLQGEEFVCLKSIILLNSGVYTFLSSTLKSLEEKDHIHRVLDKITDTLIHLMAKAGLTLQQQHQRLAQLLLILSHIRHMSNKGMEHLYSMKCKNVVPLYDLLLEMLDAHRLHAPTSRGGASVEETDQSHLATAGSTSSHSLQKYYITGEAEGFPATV
Chain of Nuclear receptor subfamily 1 group I member 3 (Homo sapiens) (Q14994 whole entry, looked up, the tested form may be a part): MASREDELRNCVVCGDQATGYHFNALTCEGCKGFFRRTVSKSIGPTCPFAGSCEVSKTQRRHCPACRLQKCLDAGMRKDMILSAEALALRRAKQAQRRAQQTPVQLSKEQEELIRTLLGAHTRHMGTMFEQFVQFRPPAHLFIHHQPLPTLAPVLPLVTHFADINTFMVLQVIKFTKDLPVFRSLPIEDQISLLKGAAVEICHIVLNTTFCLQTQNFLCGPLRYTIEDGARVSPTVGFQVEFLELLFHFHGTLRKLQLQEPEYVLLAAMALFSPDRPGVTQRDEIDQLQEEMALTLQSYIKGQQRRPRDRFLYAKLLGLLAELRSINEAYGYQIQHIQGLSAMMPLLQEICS
Chain of X-box-binding protein 1 (Homo sapiens) (P17861 whole entry, looked up): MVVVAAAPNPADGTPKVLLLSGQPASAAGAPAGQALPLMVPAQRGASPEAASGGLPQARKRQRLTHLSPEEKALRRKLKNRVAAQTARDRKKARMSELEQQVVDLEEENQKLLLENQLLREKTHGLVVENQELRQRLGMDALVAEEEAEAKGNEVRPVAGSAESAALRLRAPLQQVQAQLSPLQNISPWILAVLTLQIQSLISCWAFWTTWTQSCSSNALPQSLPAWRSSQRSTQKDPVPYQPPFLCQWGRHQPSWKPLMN
Chain of Androgen receptor (Homo sapiens) (P10275 whole entry, looked up, the tested form may be a part): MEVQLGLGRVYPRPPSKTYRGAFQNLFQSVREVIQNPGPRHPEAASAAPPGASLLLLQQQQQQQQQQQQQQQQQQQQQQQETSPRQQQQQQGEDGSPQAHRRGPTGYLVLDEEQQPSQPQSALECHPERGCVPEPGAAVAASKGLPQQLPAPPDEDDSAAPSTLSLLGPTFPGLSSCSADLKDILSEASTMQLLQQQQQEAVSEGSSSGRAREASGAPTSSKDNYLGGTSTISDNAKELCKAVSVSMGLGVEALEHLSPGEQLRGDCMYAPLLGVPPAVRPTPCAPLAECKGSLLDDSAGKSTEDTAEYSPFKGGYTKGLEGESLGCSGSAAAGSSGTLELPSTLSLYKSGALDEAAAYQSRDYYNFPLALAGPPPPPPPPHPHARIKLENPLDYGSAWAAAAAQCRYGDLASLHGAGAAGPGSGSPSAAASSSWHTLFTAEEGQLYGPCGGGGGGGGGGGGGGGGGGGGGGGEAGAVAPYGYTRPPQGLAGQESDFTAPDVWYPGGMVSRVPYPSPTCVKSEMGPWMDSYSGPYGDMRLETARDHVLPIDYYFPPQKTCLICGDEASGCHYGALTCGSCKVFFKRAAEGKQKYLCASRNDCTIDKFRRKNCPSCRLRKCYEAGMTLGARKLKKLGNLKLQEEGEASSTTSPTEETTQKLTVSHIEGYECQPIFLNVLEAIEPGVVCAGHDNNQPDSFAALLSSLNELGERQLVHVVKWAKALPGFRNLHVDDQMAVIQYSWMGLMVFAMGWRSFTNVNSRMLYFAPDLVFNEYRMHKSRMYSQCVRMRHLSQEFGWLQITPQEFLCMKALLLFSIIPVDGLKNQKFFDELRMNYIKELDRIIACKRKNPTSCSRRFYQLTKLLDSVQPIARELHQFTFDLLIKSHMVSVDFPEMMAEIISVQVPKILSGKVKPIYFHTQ

O=S1OCC2C(CO1)C1(Cl)C(Cl)=C(Cl)C2(Cl)C1(Cl)Cl (stereo not given)
active: [6] 2.04 µM
not listed: [9] | [10]
inactive: all other assays above

CNC(=O)CSP(=S)(OC)OC
not listed: [8] | [9] | [10]
inactive: all other assays above

Cc1cc(C)nc(NC(=O)NS(=O)(=O)c2ccccc2C(=O)OC2COC2)n1
active: [4] 50 µM
not listed: [8] | [9] | [10]
inactive: all other assays above

CNC(=O)Oc1ccccc1OC(C)C
not listed: [10]
inactive: all other assays above

O=C(O)C(F)(F)C(F)(F)C(F)(F)C(F)(F)C(F)(F)C(F)(F)C(F)(F)F
inactive: [1] | [2] | [3] | [4] | [7] | [8]
active: [1] 221 µM and 231 µM

N#CN
not listed: [8] | [9] | [10]
inactive: all other assays above

CNC(=O)/C=C(\C)OP(=O)(OC)OC
not listed: [8] | [9] | [10]
inactive: all other assays above

C[C@H]1[C@H](c2ccc(Cl)cc2)SC(=O)N1C(=O)NC1CCCCC1
active: [4] 13.7 µM
not listed: [8] | [9] | [10]
inactive: all other assays above

O=C(Nc1ccccc1)Nc1cnns1
active: [4] 50 µM | [7] 77.6 µM
not listed: [10]
inactive: all other assays above

OCCOc1ccccc1
not listed: [10]
inactive: all other assays above

COP(=S)(OC)Oc1ccc(SC)c(C)c1
inactive: [1] | [2] | [3] | [5] | [7]
active: [4] 25.7 µM | [6] 18.8 µM

O=[N+]([O-])/N=C1\NCCN1Cc1ccc(Cl)nc1
not listed: [8]
inactive: all other assays above

O=S(=O)(O)C(F)(F)C(F)(F)C(F)(F)C(F)(F)C(F)(F)C(F)(F)C(F)(F)C(F)(F)F
active: [3] 62.2 µM [middle of 9 runs] | [8] 100 µM
inactive: [1] | [2] | [3] | [4] | [9] | [7] | [8]

CC1(C)C(C=C(Cl)Cl)C1C(=O)OC(C#N)c1ccc(F)c(Oc2ccccc2)c1 (stereo not given)
active: [4] 8.85 µM
not listed: [10]
inactive: all other assays above

CNC(=O)Oc1cccc(N=CN(C)C)c1
active: [4] 82.3 µM | [7] 90.4 µM
inactive: [1] | [2] | [3] | [5] | [6]

CCOC1Oc2ccc(OS(C)(=O)=O)cc2C1(C)C (stereo not given)
active: [4] 25.7 µM | [6] 25.4 µM
not listed: [9]
inactive: all other assays above

COC(=O)c1ccccc1CS(=O)(=O)NC(=O)Nc1nc(OC)cc(OC)n1
not listed: [8] | [10]
inactive: all other assays above

COc1nn(CSP(=S)(OC)OC)c(=O)s1
active: [4] 50 µM
not listed: [8] | [9] | [10]
inactive: all other assays above

ClC1C(Cl)C(Cl)C(Cl)C(Cl)C1Cl (stereo not given)
active: [2] 100 µM | [7] 42.6 µM
inactive: [1] | [2] | [3] | [9] | [7] | [8]

Oc1cc(Cl)ccc1Oc1ccc(Cl)cc1Cl
inactive: [1] | [2] | [3] | [4] | [5] | [9] | [7] | [8]
active: [1] 11.1 µM and 19.2 µM and 14.4 µM | [2] 11.1 µM | [4] 8.06 µM [middle of 6 runs] | [7] 11.3 µM [middle of 7 runs]

N#Cc1c(Cl)c(Cl)c(Cl)c(C#N)c1Cl
active: [4] 0.267 µM
not listed: [9] | [10]
inactive: all other assays above
